This is one part of a sample in which hits are shown more often than they occur.
TTR transcr act – TTR transcription activators in neuroblastoma reporter cells, primary screen, cell-based, luminescence, SH-SY5Y, TTR promoter Gaussia luciferase | 92,000 tested, 1.3% active | activation, % at 16.7 µM | 100% = recombinant luciferase protein wells;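 active = activation above the mean of all tested compounds plus 3 SD, cut at about 9.5% in these data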;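 note: cells exposed to compounds for one day before reading; 0% = median of all test compound wells on the plate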
TTR inh HuH7 – TTR promoter reporter inhibitors in hepatoma cells, counter-screen for TTR transcription activator project, cell-based, luminescence, HuH7 hepatoma; 1,100 tested, 4% active; inhibition, % at 16.7 µM; shares compounds with TTR transcr act; AID 1117279, 2014; HuH7 TTR promoter-Gaussia luciferase reporter;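 active = average inhibition above the solvent-only control wells' mean plus 3 SD, cut at about 15% in these data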;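 note: 0% = cells with DMSO only and 100% = cells with inhibitor control FD; inhibitors lower well luminescence so higher value means more inhibition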
TTR up confirm – TTR transcription activators, retest, confirmation, cell-based, luminescence, SH-SY5Y, triplicate | shares compounds with TTR transcr act | SHSY5Y TTR promoter Gaussia luciferase; 100% = purified Lucia enzyme wells, no cells | activation, % at 16.7 µM | 1,100 tested, under 10 active | AID 1117280, 2014;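 active = mean activation above a set limit taken from the earlier primary screen, cut at about 11% in these data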;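 note: 0% = DMSO-treated cells and 100% = recombinant Lucia luciferase without cells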
* = called active by the depositor.

SMILES | TTR transcr act | others
Cc1cccc(NC(=O)C[n+]2cccc(C)c2)c1 | -2
CC(C)n1nnnc1C1(C)CSCC(=O)N1Cc1cccc(F)c1 (centres undefined) | -1
O=C(CSc1nnc(CNC(=O)c2ccccc2)o1)Nc1ccc2c(c1)OCO2 | 0
CCN1CCN(Cc2ccc(NC(=O)c3ccc(C)c(NC(=O)c4nccn4C)c3)cc2C(F)(F)F)CC1 | 11* | TTR inh HuH7=-15;TTR up confirm=0
COc1ccc(/C=C/S(=O)(=O)NCC(C)C)c(CNC(=O)OC(C)(C)C)c1 | -1
COc1ccc(NC(=O)c2cccc([N+](=O)[O-])c2)cc1 | 3
CC1CCc2c(sc3ncnc(N4CCOCC4)c23)C1 (centres undefined) | -1
COC(=O)[C@]12C[C@H](CC(=O)NCC34CC5CC(CC(C5)C3)C4)C(=O)N(Cc3cccc4ccccc34)C1=C[C@H](COCc1ccccc1)O[C@@H]2C | 1
CCCCCCCCN1C(=O)[C@H](CC(=O)NCCc2ccccc2OC)C[C@@]2(C(=O)OCC)CCCC=C12 | -2
CCCC(=O)NC(c1ccc(OCC)cc1)c1ccc(OC)c(OC)c1 (centres undefined) | -1
C[C@H]1CN=C(N(C)C)N1CCc1ccccc1 | 10* | TTR inh HuH7=1;TTR up confirm=2
Cc1ccc(S(=O)(=O)N2CC3(COC(C)(C)OC3)C[C@H]2CON2C(C)(C)CCCC2(C)C)cc1 | -1
CCOCCn1c(CN2CCN(c3ccccc3)CC2)nc2c1c(=O)n(C)c(=O)n2C | 2
OC(c1ccccc1)(c1ccccc1)c1cnc2ccccn12 | -1
O=C(Nc1ccc2ncccc2c1)c1ccccc1 | 1
CCCCn1nc2cc(C(=O)NCc3cc(C(F)(F)F)cc(C(F)(F)F)c3)ccc2c1OCC | 1
O=C(Nc1ccc(OC(F)(F)F)cc1)Nc1c(-c2ccccc2)nc2ncccn12 | 0
Cn1nc(CC(=O)NC2CCCCC2)c2ccccc2c1=O | 10* | TTR inh HuH7=0;TTR up confirm=-1
COc1ccccc1CNC(=O)N1CCN(S(=O)(=O)c2ccc(Cl)cc2)CC1 | 38* | TTR inh HuH7=-14;TTR up confirm=0
O=C(NCCc1ccccc1)OCc1cn(-c2c(F)cccc2F)nn1 | 1
O=C1Nc2ccccc2C1=O | 0
Nc1nc(Nc2ccccc2)nc(N2CCOCC2)c1[N+](=O)[O-] | 1
Cc1ccc(/C=N/NC(=O)c2ccc(NC(=O)c3ccccc3Cl)cc2)o1 | -2
CC(=O)c1cccc(NC(=O)C2Cc3c(-c4ccccc4)ccnc3O2)c1 (centres undefined) | -1
Cc1cc(C)c(C(N)=O)c(Nc2ccc3c(c2)OCCO3)n1 | 10* | TTR inh HuH7=-11;TTR up confirm=0
SMILES | TTR transcr act | others
CC(=O)OC12CCCN(C1)/C(=C/c1cccc(Cl)c1)C2 (centres undefined) | 2
OC(CNCCNc1ncccc1C(F)(F)F)Cn1ccc2ccccc21 (centres undefined) | -1
COCCCNCCCCOc1ccccc1-c1ccccc1 | 1
CCCCn1c(N)c(N(CC(C)C)C(=O)CN2C(=O)NC3(CC(C)CC(C)(C)C3)C2=O)c(=O)[nH]c1=O (centres undefined) | 11* | TTR inh HuH7=-3;TTR up confirm=0
Cc1cccc(N2CCN(C(=O)c3cc(S(=O)(=O)N(C)C)ccc3Cl)CC2)c1C | 2
C=CCN1[C@H](C)COc2cccc(N3CCSCC3)c2S1(=O)=O | 0
O=C1CCC[C@H]2C[C@H](NCCc3ccncc3)CC[C@]23CCCN13 | -1
COCC(=O)Nc1cc(=O)n(C)c(=O)n1C | 11* | TTR inh HuH7=-1;TTR up confirm=-1
Fc1ccc(Cn2ccc3ccc(-c4ccc5ccn(Cc6ccccc6)c5c4)cc32)cc1 | 2
C#CCNC(=O)C[C@@H]1C(=O)N(CCc2ccc(Cl)cc2)C2=CCCCC[C@]21C(=O)OC | 1
O=P(c1ccccc1)(c1ccccc1)c1cnc2ccccn12 | 2
Cc1cc(C)n(CC(O)COc2cccc(OCC(O)Cn3nc(C)cc3C)c2)n1 (centres undefined) | -4
C[C@H]1[C@@H](OC(=O)N2CCOCC2)CC[C@@]23CCCN2C(=O)CCC[C@@H]13 | 1
CCOc1cc2c(C)cc(=O)oc2cc1Cl | 0
O=C(COC(=O)/C=C/c1ccc(F)cc1)NC1CCCCCC1 | 10* | TTR inh HuH7=-7;TTR up confirm=0
O=C(NCCc1ccccc1)OCc1cn(Cc2cc(F)cc(F)c2)nn1 | -1
COC(=O)c1cc(NCc2ccccc2F)ccc1N1CCOCC1 | 10* | TTR inh HuH7=-9;TTR up confirm=-1
Cc1ccsc1C(=O)OCC(=O)N(Cc1ccccc1)C(C)C | 2
CN(C)CC(=O)N1c2ccccc2Sc2ccc(Cl)cc21 | 2
Nc1nc(Nc2cccc(F)c2)nc(N2CCOCC2)c1[N+](=O)[O-] | 12* | TTR inh HuH7=-9;TTR up confirm=-1
O=C1CCc2cc(S(=O)(=O)Nc3ccc4c(c3)OCCO4)ccc2N1 | -1
Cc1ccccc1C(C(=O)NCc1ccco1)N(CC1CCCO1)C(=O)Cn1nnc2ccccc21 (centres undefined) | 12* | TTR inh HuH7=-4;TTR up confirm=-1
CCOC(=O)c1ccc(NC(=O)CSc2nc(SC)ns2)cc1 | -3
CC1=C(C#N)C(NC(=O)c2ccc(C)cc2)(C(F)(F)F)C(=O)N1 (centres undefined) | 2
CS(=O)(=O)c1nc(-c2ccc(Br)cc2)cs1 | 0
SMILES | TTR transcr act | others
CC1C(=O)N(Cc2cn(CCC3OCCO3)nn2)CCS(=O)(=O)N1Cc1ccc(-c2cccc(N(C)C)c2)cc1 (centres undefined) | 37* | TTR inh HuH7=-4;TTR up confirm=1
Cc1c(C(=O)O)cccc1-n1c(C)cc(C=O)c1C | 0
Cc1cccc(Cn2cc(COC(=O)N(C)Cc3ccccc3)nn2)c1 | -2
C[C@H]1[C@@H](O)CC[C@@]23CCCN2C(=O)CCC[C@@H]13 | 1
C[C@H]1[C@@H](NCC2CCCCC2)CC[C@@]23CCCN2C(=O)CCC[C@@H]13 | 2
Cc1cc(C)nc(SCCC(=O)Nc2cccc3ccccc23)n1 | 13* | TTR inh HuH7=-10;TTR up confirm=2
O=S1(=O)N[C@H](c2ccccc2)COc2cc(Br)ccc21 | 3
NC(=O)CC(NC(=O)Cc1ccc(Cl)cc1)c1ccc(NC2CCCCCC2)c([N+](=O)[O-])c1 (centres undefined) | -2
C=C1CCC2C(C)(C)CCC[C@]2(C)[C@H]1CC1=C(O)C(=O)C(CO)=CC1=O (some centres undefined) | -1
Cc1cc(C(=O)NNC(=S)NCC(C)C)no1 | 0
C[C@H]1[C@@H](OC(=O)NC2CCCCC2)CC[C@@]23CCCN2C(=O)CCC[C@@H]13 | 1
COc1ccccc1C(=O)NC(=O)CSc1cccc[n+]1[O-] | -1
COc1cccc(-c2cc3nc(C)c(C)c(N4CCN(Cc5ccco5)CC4)n3n2)c1 | -3
COc1ccccc1C(=O)Nc1cccc(SC)c1 | 0
Cc1ccc(CN2CCCCC(NC(=O)c3cccc(F)c3)C2=O)cc1 (centres undefined) | 1

Screening results: PubChem BioAssay, The Scripps Research Institute Molecular Screening Center
